Read-out in assay [1]: Matrix Metallopeptidase 9 (MMP9), MMP9 (gene 4318)
Briefly: BSK_KF3CT_MMP9: BioMAP Diversity Plus: KF3CT Assay for Matrix Metallopeptidase 9 (MMP9) Biomarker Activity (AID 2283074).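 As to AC50: MMP9 protein level quantified by ELISA in the co-culture.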 To be noted: primary human keratinocytes with fibroblasts; actives raise or lower the signal. An outline of the steps:
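ELISA read-out of MMP-9 at 24 h post-dosing in a co-culture of human skin keratinocytes and foreskin fibroblasts. Gain or loss of signal was fitted in both directions against DMSO.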

Read-out in assay [2]: urokinase plasminogen activator (uPA), PLAU (gene 5328)
The assay can be described thus: BSK_KF3CT_uPA: BioMAP Diversity Plus: KF3CT Assay for urokinase plasminogen activator (uPA) Biomarker Activity (AID 2283075). The conditions noted are these: primary human keratinocytes with fibroblasts; actives raise or lower the signal. An outline of the steps:
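Skin co-culture (keratinocytes + foreskin fibroblasts), human primary; 24 h post-dose; uPA by ELISA; gain/loss fit vs DMSO baseline.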

Read-out in assay [3]: CD40, CD40 (gene 958)
The assay can be described thus: BSK_LPS_CD40: BioMAP Diversity Plus: LPS Assay for CD40 Biomarker Activity (AID 2283076). To be noted: primary human HUVEC with PBMC; actives raise or lower the signal. An outline of the steps:
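HUVEC plus PBMC co-culture stimulated with LPS; CD40 quantified by ELISA 24 h after compound dosing. Fitting was bidirectional relative to DMSO. SRB staining of parallel cultures flagged overt cytotoxicity.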

Read-out in assay [4]: E-selectin (Homo sapiens) (UniProt P16581)
Briefly: BSK_LPS_Eselectin: BioMAP Diversity Plus: LPS Assay for Eselectin Biomarker Activity (AID 2283077). The conditions noted are these: primary human HUVEC with PBMC; actives raise or lower the signal. An outline of the steps:
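Human umbilical vein endothelial cells co-cultured with PBMC under LPS stimulation; cell-surface E-selectin measured by ELISA 24 h after dosing. Change in either direction versus DMSO, with SRB total-protein staining in parallel cultures for cytotoxicity.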

Read-out in assay [5]: Interleukin-8 (IL8), CXCL8 (gene 3576)
The assay can be described thus: BSK_LPS_IL8: BioMAP Diversity Plus: LPS Assay for Interleukin-8 (IL8) Biomarker Activity (AID 2283078). The conditions noted are these: primary human HUVEC with PBMC; actives raise or lower the signal. An outline of the steps:
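Human umbilical vein endothelial cells co-cultured with PBMC, LPS-stimulated, exposed to compound for 24 h. IL-8 quantified by ELISA; fitted in both directions against DMSO, with SRB total-protein staining of parallel cultures for cytotoxicity.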

A short description of assay [6]: BSK_LPS_SRB: Viability Assessment in the BioMAP Diversity Plus: LPS Assay (AID 2283079).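 Also: total protein by sulforhodamine B absorbance as a cytotoxicity measure; measured one day after compound addition.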 The conditions noted are these: primary human HUVEC with PBMC. An outline of the steps:
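Co-culture of human umbilical vein endothelial cells and PBMC, read 24 h after dosing. Total protein by 0.1% SRB staining after 10% TCA fixation, absorbance at 560 nm; bidirectional fit against DMSO.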

Read-out in assay [7]: Interleukin-1 alpha (IL1a), IL1A (gene 3552)
Briefly: BSK_LPS_IL1a: BioMAP Diversity Plus: LPS Assay for Interleukin-1 alpha (IL1a) Biomarker Activity (AID 2283080). The conditions noted are these: primary human HUVEC with PBMC; actives raise or lower the signal. An outline of the steps: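 Human umbilical vein endothelial cells co-cultured with PBMC and stimulated with LPS; IL-1a measured by ELISA 24 h after dosing. Bidirectional fitting against DMSO; cytotoxicity checked by SRB staining in parallel cultures.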

Read-out in assay [8]: Monocyte Chemoattractant Protein-1 (MCP1), CCL2 (gene 6347)
The assay can be described thus: BSK_LPS_MCP1: BioMAP Diversity Plus: LPS Assay for Monocyte Chemoattractant Protein-1 (MCP1) Biomarker Activity (AID 2283081).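 As to AC50: secreted MCP-1 protein quantified by ELISA in culture supernatant.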 To be noted: primary human HUVEC with PBMC; actives raise or lower the signal. An outline of the steps: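 Human umbilical vein endothelial cells co-cultured with PBMC, LPS-stimulated; secreted MCP-1 measured by ELISA 24 h after compound addition. Bidirectional curve fitting against DMSO baseline; SRB total-protein staining in parallel cultures for cytotoxicity.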

Assay [9] can be described thus: BSK_LPS_PGE2: BioMAP Diversity Plus: LPS Assay for Prostaglandin E2 (PGE2) Biomarker Activity (AID 2283082). To be noted: primary human HUVEC with PBMC; actives raise or lower the signal. An outline of the steps:
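PGE2 release measured by ELISA in an LPS-activated co-culture of human umbilical vein endothelial cells and peripheral blood mononuclear cells, read at 24 h post-dosing. DMSO served as baseline for bidirectional curve fitting.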

Read-out in assay [10]: Macrophage colony-stimulating factor (MCSF), CSF1 (gene 1435)
Briefly: BSK_LPS_MCSF: BioMAP Diversity Plus: LPS Assay for Macrophage colony-stimulating factor (MCSF) Biomarker Activity (AID 2283083). The conditions noted are these: primary human HUVEC with PBMC; actives raise or lower the signal. An outline of the steps: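 HUVEC–PBMC co-culture, M-CSF measured by ELISA 24 h after chemical dosing. Fitted in both directions relative to DMSO as negative control; overt cytotoxicity assessed by SRB total-protein staining in parallel cultures.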

Read-out in assay [11]: Tissue Factor, F3 (gene 2152)
The assay can be described thus: BSK_LPS_TissueFactor: BioMAP Diversity Plus: LPS Assay for Tissue Factor Biomarker Activity (AID 2283084). To be noted: primary human HUVEC with PBMC; actives raise or lower the signal. An outline of the steps:
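Human umbilical vein endothelial cells co-cultured with PBMC were dosed with compound. Cell-surface CD142 was measured by ELISA 24 h later. Activity was fitted bidirectionally against DMSO, with SRB total-protein staining in parallel cultures for cytotoxicity.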

Read-out in assay [12]: Tumor necrosis factor (Homo sapiens) (UniProt P01375)
Briefly: BSK_LPS_TNFa: BioMAP Diversity Plus: LPS Assay for Tumour Necrosis Factor alpha (TNFa) Biomarker Activity (AID 2283085).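 As to AC50: TNFa protein level quantified by ELISA in the co-culture.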 To be noted: primary human HUVEC with PBMC; actives raise or lower the signal. An outline of the steps: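 TNFa was quantified by ELISA in LPS-activated co-cultures of human endothelial cells and PBMC, 24 h post-dosing. Both increases and decreases versus DMSO were fitted.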

Read-out in another assay: CD38, CD38 (gene 952)
The assay can be described thus: BSK_SAg_CD38: BioMAP Diversity Plus: SAg Assay for CD38 Biomarker Activity (AID 2283087). To be noted: primary human HUVEC with PBMC; actives raise or lower the signal. An outline of the steps: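 CD38 quantified by ELISA (fluorescence) in a superantigen-activated endothelial cell–PBMC co-culture at 24 h post-dose. Activity fitted in both directions relative to DMSO; parallel SRB and Alamar Blue cytotoxicity read-outs.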

Read-out in assay [13]: CD40, CD40 (gene 958)
Briefly: BSK_SAg_CD40: BioMAP Diversity Plus: SAg Assay for CD40 Biomarker Activity (AID 2283088). To be noted: primary human HUVEC with PBMC; actives raise or lower the signal. An outline of the steps: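 HUVEC plus PBMC co-culture, superantigen-activated, with CD40 read by ELISA 24 h after dosing. Curves fitted in both directions against DMSO. Overt cytotoxicity checked by parallel SRB total-protein staining.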

Read-out in another assay: CD69, CD69 (gene 969)
Briefly: BSK_SAg_CD69: BioMAP Diversity Plus: SAg Assay for CD69 Biomarker Activity (AID 2283089).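 As to AC50: cell surface CD69 protein quantified by ELISA with fluorescence detection.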 To be noted: primary human HUVEC with PBMC; actives raise or lower the signal. An outline of the steps: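 Values derive from bidirectional fitting relative to DMSO vehicle. Cells: umbilical vein endothelium plus peripheral blood mononuclear cells, treated 24 h before fluorescent ELISA for CD69.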

Read-out in assay [14]: Monocyte Chemoattractant Protein-1 (MCP1), CCL2 (gene 6347)
The assay can be described thus: BSK_SAg_MCP1: BioMAP Diversity Plus: SAg Assay for Monocyte Chemoattractant Protein-1 (MCP1) Biomarker Activity (AID 2283090). To be noted: primary human HUVEC with PBMC; actives raise or lower the signal. An outline of the steps:
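Values derive from bidirectional fitting of ELISA-measured MCP1 against DMSO controls. Readings were taken 24 h after dosing human vascular endothelial cells co-cultured with peripheral blood mononuclear cells under superantigen stimulation.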

Read-out in assay [15]: E-selectin (Homo sapiens) (UniProt P16581)
The assay can be described thus: BSK_SAg_Eselectin: BioMAP Diversity Plus: SAg Assay for Eselectin Biomarker Activity (AID 2283091). To be noted: primary human HUVEC with PBMC; actives raise or lower the signal. An outline of the steps:
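Human umbilical vein endothelial cells co-cultured with peripheral blood mononuclear cells, SAg system. E-selectin is measured by ELISA 24 h after dosing and fitted bidirectionally against DMSO. Cytotoxicity is checked by SRB staining of parallel cultures.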

Read-out in assay [16]: Monokine induced gamma interferon (MIG), CXCL9 (gene 4283)
The assay can be described thus: BSK_SAg_MIG: BioMAP Diversity Plus: SAg Assay for Monokine induced gamma interferon (MIG) Biomarker Activity (AID 2283092). To be noted: primary human HUVEC with PBMC; actives raise or lower the signal. An outline of the steps:
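Values reflect bidirectional fitting of ELISA-measured MIG against DMSO vehicle, taken 24 h after dosing of a co-culture of human umbilical vein endothelial cells and peripheral blood mononuclear cells.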

A short description of assay [17]: BSK_SAg_PBMCCytotoxicity: PBMC Cytotoxicity Assessment in the BioMAP Diversity Plus: SAg Assay (AID 2283093).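 Also: fitted both ways against DMSO so a hit may be loss or gain of signal.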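 As to AC50: PBMC superantigen activated with SEB plus TSST-1 one hour after compound addition.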 The conditions noted are these: primary human HUVEC with PBMC. An outline of the steps: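 PBMC viability by Alamar Blue reduction, fluorescence read at 546/580 nm after 6 h dye exposure. Cells were dosed 1 h before SEB plus TSST-1 activation (20 ng/mL final each), then held 90 h; endothelial/PBMC human co-culture.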

Read-out in assay [18]: Vascular cell adhesion molecule 1 (VCAM1), VCAM1 (gene 7412)
Briefly: BSK_LPS_VCAM1: BioMAP Diversity Plus: LPS Assay for Vascular cell adhesion molecule 1 (VCAM1) Biomarker Activity (AID 2283086). To be noted: primary human HUVEC with PBMC; actives raise or lower the signal. An outline of the steps:
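VCAM-1 quantified by ELISA in an LPS-activated co-culture of human endothelial cells and peripheral blood mononuclear cells, read 24 h post-treatment. Fitted in both directions versus DMSO; parallel SRB staining flags overt cytotoxicity.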

The source made the active and inactive calls. The calls were made as follows: active = hit-call score of the fitted dose curve at least 0.9, where 1 is the maximum; inactive = score below 0.9.

Sequence of E-selectin (Homo sapiens) (P16581 whole entry, looked up): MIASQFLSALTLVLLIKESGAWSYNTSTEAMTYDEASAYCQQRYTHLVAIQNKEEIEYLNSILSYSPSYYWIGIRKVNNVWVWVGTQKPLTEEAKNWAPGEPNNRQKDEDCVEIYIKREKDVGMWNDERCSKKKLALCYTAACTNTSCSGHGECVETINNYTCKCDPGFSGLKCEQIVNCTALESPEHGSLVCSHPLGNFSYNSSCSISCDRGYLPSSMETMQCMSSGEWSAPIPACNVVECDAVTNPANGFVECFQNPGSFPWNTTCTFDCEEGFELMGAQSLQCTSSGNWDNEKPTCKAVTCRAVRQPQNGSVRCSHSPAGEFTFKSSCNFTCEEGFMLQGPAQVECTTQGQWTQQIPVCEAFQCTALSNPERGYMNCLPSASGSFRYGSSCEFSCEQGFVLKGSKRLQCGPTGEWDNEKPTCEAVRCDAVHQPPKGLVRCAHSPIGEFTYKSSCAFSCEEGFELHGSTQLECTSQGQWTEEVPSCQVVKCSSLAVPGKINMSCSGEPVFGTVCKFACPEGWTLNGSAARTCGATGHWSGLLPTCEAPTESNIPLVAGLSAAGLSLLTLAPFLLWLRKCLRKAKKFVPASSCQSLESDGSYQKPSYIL
Sequence of Tumor necrosis factor (Homo sapiens) (P01375 whole entry, looked up): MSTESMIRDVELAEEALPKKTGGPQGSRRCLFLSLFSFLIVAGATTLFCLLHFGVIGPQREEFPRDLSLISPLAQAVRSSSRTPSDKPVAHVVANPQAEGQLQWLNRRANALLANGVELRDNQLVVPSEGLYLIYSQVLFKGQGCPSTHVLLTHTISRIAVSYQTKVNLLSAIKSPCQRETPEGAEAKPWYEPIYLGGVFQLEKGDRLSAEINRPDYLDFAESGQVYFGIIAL

A word on the AC50: it is the concentration at which the activity in the assay is half-maximal. For `O=[N+]([O-])c1ccc2c3c(cccc13)CC2`, the outcome in assay [1] is “inactive”; in assay [2], “inactive”; in the assay with CD40, CD40 (gene 958) [3], “inactive”; in assay [4], “inactive”; in [5], “inactive”; in assay [6], “inactive”. Also, the result in [7], in [8], in [9], in assay [10], in [11] and in assay [12] was inactive. For the same compound, the outcome with CD40, CD40 (gene 958) [13] was “inactive”; in the assay with CD69, CD69 (gene 969), “inactive”; in assay [14] it was “inactive”; in [15], “inactive”; in assay [16] it was “inactive”; in assay [17] it was “inactive”. The AC50 with CD38, CD38 (gene 952) is 20 µM (active).

For `C(=NC1CCCCC1)=NC1CCCCC1`, the AC50 is 12.6 µM (active) in [1]; 28.8 µM (active) in assay [2]; 27.4 µM (active) in the assay with CD40, CD40 (gene 958) [3]; 34.9 µM (active) in assay [4]; 30.9 µM (active) in [5]; 32.8 µM (active) in assay [6]. The AC50 was 29.4 µM (active) in assay [7]; 30 µM (active) in [8]; 20 µM (active) in [10]; 34.8 µM (active) in assay [11]; 35.1 µM (active) in assay [12]; 14.1 µM (active) with CD38, CD38 (gene 952). For the same compound, the AC50 with CD40, CD40 (gene 958) [13] is 17.3 µM (active); in the assay with CD69, CD69 (gene 969) it was 7.97 µM (active); in assay [14], 19.3 µM (active); in [15], 3.97 µM (active); in assay [16] it was 12.6 µM (active); in assay [17], 16.5 µM (active). Further, the result in assay [9] was inactive.

For `CN(C)N=O`, the outcome was “inactive” in [1]; “inactive” in assay [2]; “inactive” with CD40, CD40 (gene 958) [3]; “inactive” in assay [4]; “inactive” in [5]; “inactive” in [6]. Also, the result in assay [8], in [9], in [10], in [11], in [12] and in assay [18] was inactive. Also, the outcome is “inactive” with CD38, CD38 (gene 952); “inactive” with CD40, CD40 (gene 958) [13]; “inactive” with CD69, CD69 (gene 969); “inactive” in assay [14]; “inactive” in assay [15]; “inactive” in assay [16]. Besides, the outcome in assay [17] was inactive.

The values are drawn from PubChem BioAssay (EPA / NIEHS).
